From PubChem BioAssay (Tox21)
Inconclusive results are not listed. Calls of active or inactive are those of the source. Unless noted, calls come from the whole dose curve; as a rule, active = well fitted curve in the direction sought with a large enough effect in the repeat runs; inconclusive = weak or mixed curves; inactive = no such curve, though single readings can be large; an effect the other way counts as inactive or inconclusive.

What was measured:
[1] = qHTS assay to identify small molecule antagonists of the vitamin D receptor (VDR) signaling pathway - cell viability counter screen (AID 743225); note: % is set by controls: 0 for no effect and ±100 for the full control effect; nearly all actives have a fitted effect of over 50% in size
Procedure, shortened: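 In this counter screen, VDR-bla HEK 293T cells receive test compound plus 3 nM final calcitriol for 16 h at 37C. Room-temperature steps of 2 h with the beta-lactamase substrate, then 30 min with CellTiter-Glo, precede the luminescence read.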

[2] = qHTS assay to identify small molecule agonists of the NFkB signaling pathway (AID 1159509; active = well fitted curve in the direction sought with a large enough effect in the signal ratio in the repeat runs, not every such curve was filed as active; the % refers to the signal ratio; note: series mostly up to about 61 µM; % is set by controls: 0 for no effect and ±100 for the full control effect)
Procedure, shortened: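 Beta-lactamase reporter assay run in quantitative high-throughput format on an NF-kB-responsive ME-180 line, with 5 hr compound treatment and a FRET-based blue/green fluorescence readout.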

[3] = qHTS assay to identify small molecule agonists of the NFkB signaling pathway - cell viability counter screen (AID 1159515; calls by dose curve; note: series mostly up to about 61 µM; % is set by controls: 0 for no effect and ±100 for the full control effect; nearly all actives have a fitted effect of over 55% in size)
Procedure, shortened: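 Read by CellTiter-Glo luminescence (30 min, room temperature) in the wells also used for the beta-lactamase FRET read. ME-180 NFkB-bla cells at 2,000 per well were plated overnight, then exposed to compound for 5 hr at 37 C.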

[4] = qHTS assay to identify small molecule agonists of the endoplasmic reticulum stress response signaling pathway (AID 1159516; active = well fitted activation curve with a large enough effect in the signal ratio in the repeat runs, not every such curve was filed as active; the % refers to the signal ratio; note: % is set by controls: 0 for no effect and ±100 for the full control effect)
Procedure, shortened: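 Ratiometric FRET readout (405 nm excitation; 460 and 530 nm emission) of a beta-lactamase gene driven by the ER stress response element, after 2 hr substrate loading. HeLa ESRE-bla cells were seeded overnight and treated with compounds for only 5 hr at 37 C.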

[5] = qHTS assay to identify small molecule agonists of the endoplasmic reticulum stress response signaling pathway - cell viability counter screen (AID 1159517; calls by dose curve; note: series mostly up to about 61 µM; % is set by controls: 0 for no effect and ±100 for the full control effect; nearly all actives have a fitted effect of over 50% in size)
Procedure, shortened: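 Cytotoxicity of test compounds toward ESRE-bla HeLa cells was assessed after 5 hr exposure. The luminescent CellTiter-Glo signal was measured 30 min after reagent addition.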

[6] = qHTS assay to identify small molecule antagonists of the retinoid-related orphan receptor gamma (ROR-gamma) signaling pathway - cell viability counter screen (AID 1159520); note: % is set by controls: 0 for no effect and ±100 for the full control effect; nearly all actives have a fitted effect of over 50% in size
Procedure, shortened: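 Tet-on ROR gamma CHO cells (1,000/well) were plated 4 hr, given compounds in DMSO for 2 hr at 37 C, then induced with 1 uM final doxycycline for 16 hr. Viability was read as ATP by CellTiter-Glo luminescence after 30 min.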

[7] = qHTS assay to identify small molecule agonists of the AP-1 signaling pathway - cell viability counter screen (AID 1159525; calls by dose curve; note: nearly all actives have a fitted effect of over 55% in size)
Procedure, shortened: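 Each titration point was normalised to DMSO and tetra n-octyl ammonium bromide controls. The read was Cell Titer Glo luminescence after 30 min at RT, following 5 h compound exposure of ME-180 AP-1-bla cells at 37 °C.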

[8] = qHTS assay to identify small molecule agonists of the RXR signaling pathway - cell viability counter screen (AID 1159529); note: nearly all actives have a fitted effect of over 50% in size; note: potency is the fitted concentration of half-maximal effect
Procedure, shortened: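 Viability read-out for the RXR-alpha agonist qHTS: luminescent CellTiter-Glo signal after 30 min at RT. HEK 293T bla reporter cells, 2% charcoal-stripped FBS, 16 hr compound incubation; tetraoctyl ammonium bromide as cytotoxic control.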

[9] = qHTS assay to identify small molecule antagonists of the retinoid acid receptor (RAR) signaling pathway - cell viability counter screen (AID 1159551); note: % is set by controls: 0 for no effect and ±100 for the full control effect; nearly all actives have a fitted effect of over 35% in size
Procedure, shortened: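 Cytotoxicity counter screen: ATP content quantified by CellTiter-Glo luminescence in C3RL4 cells treated 6 hr at 37 C with compound and retinol (1 uM final). Cells plated at 1,000/well and cultured overnight before dosing.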

[10] = qHTS assay to identify small molecule antagonists of the retinoic acid receptor (RAR) signaling pathway (AID 1159552)
Procedure, shortened: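 Using a RARE-driven luciferase construct in C3RL4 cells, retinol at 1 uM final provided the agonist stimulus while compounds were co-applied. After 6 hours at 37 C, luminescence was recorded to flag inhibitors of retinol signaling.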

[11] = target: Retinoic acid receptor RXR-alpha (Homo sapiens) (UniProt P19793); test: qHTS assay to identify small molecule agonists of the RXR signaling pathway (AID 1159527; calls by dose curve; note: % is set by controls: 0 for no effect and ±100 for the full control effect; nearly all actives have a fitted effect of over 35% in size)
Sequence of Retinoic acid receptor RXR-alpha (Homo sapiens) (P19793 whole entry, looked up): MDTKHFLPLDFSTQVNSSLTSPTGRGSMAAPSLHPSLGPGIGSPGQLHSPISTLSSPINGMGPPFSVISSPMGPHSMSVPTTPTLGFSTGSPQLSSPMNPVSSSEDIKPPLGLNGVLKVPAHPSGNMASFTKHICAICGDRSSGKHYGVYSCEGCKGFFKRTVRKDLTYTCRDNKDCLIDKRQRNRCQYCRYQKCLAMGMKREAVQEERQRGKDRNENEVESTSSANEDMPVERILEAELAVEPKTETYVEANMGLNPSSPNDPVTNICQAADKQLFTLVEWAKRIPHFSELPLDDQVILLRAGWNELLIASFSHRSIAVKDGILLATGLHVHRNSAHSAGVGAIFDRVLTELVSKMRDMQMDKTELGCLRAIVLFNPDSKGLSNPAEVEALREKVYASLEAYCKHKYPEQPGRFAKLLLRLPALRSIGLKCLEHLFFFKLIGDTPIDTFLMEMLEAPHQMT
Procedure, shortened: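 Fluorescence ratio readout (460 vs 530 nm) from GeneBLAzer RXR-alpha HEK 293T cells after 16 hr compound treatment; cells seeded 5 hr beforehand in low-serum, charcoal-stripped medium.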

[12] = qHTS assay to identify small molecule agonists of the retinoic acid receptor (RAR) signaling pathway (AID 1159553); note: potency is the fitted concentration of half-maximal effect
Procedure, shortened: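 Luminescence was measured 30 min after luciferase reagent addition at room temperature. Before that, C3RL4 reporter cells (1,000 per well, plated overnight) were treated with compound for 6 hr at 37 C and 5% CO2.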

[13] = qHTS assay to identify small molecule agonists of the AP-1 signaling pathway (AID 1159526; calls by dose curve; note: % is set by controls: 0 for no effect and ±100 for the full control effect)
[14] = qHTS assay to identify small molecule antagonists of the estrogen related receptor (ERR) signaling pathway - cell viability counter screen (AID 1224818);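 note: series mostly up to about 46 µM; viability measured after 17.5 h of compound exposure; % is set by controls: 0 for no effect and ±100 for the full control effect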
Procedure, shortened: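 Cytotoxicity counter screen: fluorescence from CellTiter-Fluor, added after 17.5 h compound exposure at 37 C and read 30 min later. ERR cell line seeded at 2,000 cells/well, preincubated 6 h before dosing.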

[15] = qHTS assay to identify small molecule antagonists of the estrogen related receptor (ERR) signaling pathway (AID 1224819)
Procedure, shortened: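 LOPAC library screened for antagonism as reduced One-Glo luminescence in ERR reporter cells (2,000/well). Compounds were added after 6 h pre-incubation and left 18 h at 37C; reading followed a 30 min room-temperature reagent step.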

[16] = qHTS assay to identify small molecule agonists of the estrogen related receptor (ERR) signaling pathway (AID 1224820); note: % is set by controls: 0 for no effect and ±100 for the full control effect
Procedure, shortened: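 Following a 6 h settling period, 2,000 ERR cells per well receive DMSO-dissolved compounds by pin tool and incubate 18 h at 37 C; agonist activity is scored from One-Glo luminescence read 30 min post-addition.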

[17] = qHTS assay to identify small molecule antagonists of the estrogen related receptor signaling pathway with the pleiotropic PPARgamma coactivator (PGC) cell viability counter screen (AID 1224822)
Procedure, shortened: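 Viability counter-screen read by fluorescence intensity after 30 min with CellTiter-Fluor at 37 C; PGC/ERR reporter cells were exposed to compounds for 17.5 h at 37 C following a 6 h preincubation.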

[18] = qHTS assay to identify small molecule agonists of the estrogen related receptor signaling pathway with the pleiotropic PPARgamma coactivator (PGC) (AID 1224823); note: % is set by controls: 0 for no effect and ±100 for the full control effect
Procedure, shortened: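 In this quantitative high-throughput screen, an 18 h, 37 C treatment of PGC/ERR cells with compounds in DMSO preceded a One-Glo luminescence read taken after 30 min at room temperature.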

[19] = target: Nuclear receptor ROR-gamma (Homo sapiens) (UniProt P51449); test: qHTS assay to identify small molecule antagonists of the retinoid-related orphan receptor gamma (ROR-gamma) signaling pathway (AID 1159521)
Procedure, shortened: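 Screening format: cell-based luciferase reporter in CHO cells with doxycycline-inducible RORγ. Compound pre-exposure lasts 2 h, doxycycline is 1 uM final, induction runs 16 h at 37 C, and ONE-Glo luminescence is read.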

O=Cc1ccc(O)c(O)c1O
inactive: Potency [1] | outcome [2] | outcome [3] | outcome [4] | outcome [5] | Potency [6] | outcome [7] | Potency [8] | outcome [9] | Potency [10]

COC(=O)c1ccc2cc(C(=O)OC)ccc2c1
inactive: Potency [1] | outcome [2] | outcome [3] | outcome [4] | outcome [5] | activity, negative = cytotoxicity [6] -0.583% [at 19 µM] | viability change, negative = cytotoxic [7] 2.85% [at 15.8 µM] | activation [11] 0.118% [at 15.8 µM] | activity change, negative = cytotoxicity [8] -6.68% [at 15.8 µM] | activity change, negative = cytotoxicity [9] 0.0867% [at 19 µM] | activity, negative = inhibition [10] -32% [at 19 µM]

O=C(CC(=O)C(F)(F)F)c1ccccc1
active: Potency [12] 22 µM
inactive: Potency [1] | outcome [2] | outcome [3] | outcome [4] | outcome [5] | Potency [6] | outcome [7] | Potency [8] | outcome [9] | Potency [10]

OCCN(CCO)CCN(CCO)CCO
inactive: Potency [1] | outcome [2] | outcome [3] | outcome [4] | outcome [5] | Potency [6] | outcome [7] | Potency [13] | outcome [9] | Potency [10] | Potency [12]

CC1CN(c2ccccc2)NC1=O (configuration not stated)
inactive: outcome [2] | outcome [3] | outcome [4] | outcome [5] | Potency [6] | outcome [7] | Potency [11] | Potency [8] | outcome [9] | Potency [10]

O=C1N(c2ccccc2)c2ccccc2C1(Cc1ccncc1)Cc1ccncc1
inactive: Potency [1] | outcome [2] | outcome [3] | outcome [4] | outcome [5] | Potency [6] | Potency [13] | Potency [11] | Potency [8] | outcome [9] | Potency [12] | outcome [14] | outcome [15] | outcome [16] | outcome [17] | outcome [18]

CCNCCO
inactive: Potency [1] | outcome [2] | outcome [3] | outcome [4] | outcome [5] | Potency [6] | outcome [7] | outcome [9] | Potency [12]

CC1=C2[C@H](/C=C(\C)C(=O)O)CC[C@@H](C)[C@H]2CC1
inactive: Potency [1] | outcome [2] | outcome [3] | outcome [4] | outcome [5] | Potency [6] | outcome [7] | outcome [9]
active: Potency [8] 45.3 µM

CC(Oc1c(Cl)cccc1Cl)C1=NCCN1 (configuration not stated)
inactive: Potency [1] | outcome [2] | outcome [3] | outcome [4] | outcome [5] | Potency [6] | outcome [7] | Potency [11] | Potency [8] | outcome [9] | Potency [10]

CCOc1ccccc1N
inactive: Potency [1] | outcome [2] | outcome [3] | outcome [4] | outcome [5] | Potency [6] | outcome [7] | Potency [8] | outcome [9] | Potency [10] | Potency [12]

C[C@]12C(=O)OC(=O)[C@H]1[C@H]1C=C[C@@H]2C1
inactive: Potency [1] | outcome [2] | outcome [3] | outcome [4] | outcome [5] | Potency [6] | outcome [7] | outcome [9] | Potency [10]

COc1ccc2nc(NC(=O)Nc3ccccc3)sc2c1
inactive: Potency [1] | outcome [2] | outcome [3] | outcome [4] | outcome [5] | Potency [6] | outcome [7] | outcome [9]

OCc1c2ccccc2cc2ccccc12
inactive: Potency [1] | outcome [2] | outcome [3] | outcome [5] | Potency [6] | Potency [19] | outcome [7] | Potency [11] | outcome [9]

Nc1ccc(Oc2ccc(N)c(N)c2)cc1
active: Potency [12] 1.72 µM
inactive: outcome [2] | outcome [3] | outcome [4] | outcome [5] | Potency [6] | outcome [7] | Potency [8] | outcome [9] | Potency [10]

Cc1ccc([N+](=O)[O-])c(N)c1
inactive: Potency [1] | outcome [2] | outcome [3] | outcome [4] | outcome [5] | Potency [6] | outcome [7] | Potency [8] | outcome [9]

CC(C)(C)c1ccc(OC(=O)c2ccccc2O)cc1
inactive: outcome [2] | outcome [3] | outcome [4] | outcome [5] | Potency [6] | outcome [7] | outcome [9] | Potency [10]
active: Potency [12] 1.09 µM

CCCCC1CCC(=O)O1 (configuration not stated)
inactive: Potency [1] | outcome [2] | outcome [3] | outcome [4] | outcome [5] | Potency [6] | outcome [7] | Potency [13] | outcome [9] | Potency [12]

CN(C)CC[C@@H](c1ccc(Cl)cc1)c1ccccn1
inactive: Potency [1] | outcome [2] | outcome [3] | outcome [4] | outcome [5] | Potency [6] | outcome [7] | outcome [9] | outcome [14] | outcome [17]

CCC(=O)O[C@]1(C(=O)SCF)[C@H](C)C[C@H]2[C@@H]3C[C@H](F)C4=CC(=O)C=C[C@]4(C)[C@@]3(F)[C@@H](O)C[C@@]21C
inactive: Potency [1] | outcome [2] | outcome [3] | outcome [4] | outcome [5] | Potency [6] | outcome [7] | Potency [8] | outcome [9] | Potency [12]

Cc1cccc(C)c1NC(=O)CN1CCCCCC1
inactive: Potency [1] | outcome [2] | outcome [3] | outcome [4] | outcome [5] | Potency [6] | outcome [7] | Potency [11] | Potency [8] | outcome [9]

C=CC1CO1 (configuration not stated)
inactive: Potency [1] | outcome [2] | outcome [3] | outcome [4] | outcome [5] | Potency [6] | Potency [13] | Potency [8] | outcome [9] | Potency [10] | Potency [12]

COc1ccc(S(=O)(=O)Nc2nnc(CC(C)C)s2)cc1
inactive: Potency [1] | outcome [2] | outcome [3] | outcome [4] | outcome [5] | Potency [6] | Potency [13] | Potency [8] | outcome [9] | Potency [10] | Potency [12]

COc1ccc(Nc2ccc(OC)cc2)cc1
inactive: Potency [1] | outcome [2] | outcome [3] | outcome [4] | outcome [5] | Potency [6] | outcome [7] | Potency [8] | outcome [9]
active: Potency [12] 4.94 µM

C/C(=N\O)[C@@H](C)NCC(C)(C)CN[C@H](C)/C(C)=N/O
inactive: Potency [1] | outcome [2] | outcome [3] | outcome [4] | outcome [5] | Potency [6] | Potency [13] | Potency [11] | Potency [8] | outcome [9] | Potency [10] | Potency [12]
